The target in the first assay is KLHL24. In words: pooled miR-30 sensor sort-seq; sequence = guide strand. Particulars: shRNA.
TTGCCTTGGTCAGTCCACCGGC had a sensor-assay potency score (higher = more potent) of -0.546.
The same measure, in the same setting: the figure for TGGATCATAAGATTGAACCTTA is 0.374; for TTACAGGATCGTAGCACTCAGT it is -1.07; for TATCTATGAATAGTCACACAGC it is -1.1.
TTTTGTGACGCCATCTGCCTTT gave a sensor-assay potency score (higher = more potent) of -0.286.
TTCAACTGGATCGTAACAGTAT came in with a sensor-assay potency score (higher = more potent) of -0.312.
With ATAACATCTGTGAATAAGCGGC, the sensor-assay potency score (higher = more potent) is -0.459.

The target of a further assay is KLHL5. The description is as above. Particulars: shRNA.
TAAAATTACATCACACAACTGT displayed a sensor-assay potency score (higher = more potent) of 0.596.
Still for that read-out and setting: as for TTTCTCTACATAAATTTGCATA, the figure is -0.841.
TGTGTGATCACAATCCACCAGC displayed a sensor-assay potency score (higher = more potent) of -0.62.
Consider TAATGTCTGACTACTATTGGAA, for which the sensor-assay potency score (higher = more potent) is -0.622.
For the sequence TTATTGTTGCTTTAAGTCCTTA, the sensor-assay potency score (higher = more potent) is -0.543.
As for TATCTTTCCACACAGTCTGAGA, the sensor-assay potency score (higher = more potent) was -1.09.
As to TTCATTAAAAACTTACAGCATG, the sensor-assay potency score (higher = more potent) was -0.802.
Sequence TTTGACATCAGGCACTTTGTGC came in with a sensor-assay potency score (higher = more potent) of -0.672.
Sequence TATGCAAATCTGTACAACCTTG came in with a sensor-assay potency score (higher = more potent) of -0.563.
On the same count and under the same terms, as for TAACATGGGTCGTCTCTCTGGT, the figure is 0.867.
TAGCACTGCAACACCGAACTGT registered a sensor-assay potency score (higher = more potent) of 0.529.
In the case of TTGACATCTGTGCACACAGTGT, the sensor-assay potency score (higher = more potent) is -0.886.

The values are drawn from the OligoGym collection.
Note: reference of the scale not given here.
